# Screens: PubChem, National Center for Advancing Translational Sciences (NCATS)
# Shown are actives, neighbours in structure and some others; about 4% of the full set was active somewhere.
# D1 potentiator – Potentiators of Human D1 Dopamine Receptor: qHTS | D(1A) dopamine receptor (Homo sapiens), P21728 | HEK293 TREx D1 cells, calcium flux, dopamine EC20 potentiation | potentiation, % at 10 µM | hit rate 0.036% among 360,000 | AID 504651, 2011; in the data active means potentiation above about 30%; further: 0% is about no effect
# Glioma ERSR ind – qHTS for Inducers of the Endoplasmic Reticulum Stress Response (ERSR) in Human Glioma: qHTS; U87-MG GRP78 promoter luciferase reporter, 16 h; Potency, µM, inactives show at the top dose activation, usual class: activators; hit rate 0.02% among 420,000; AID 602332, 2012; active means well fitted activation curve with a large enough effect; further: potency means the concentration at half of the fitted maximal effect; series mostly up to about 76 µM; % of control where 0% means no effect; nearly all actives have a fitted effect of over 35% in size
#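 Stably transfected U87-MG glioma cells carrying a GRP78-based luciferase sensor; 16 h compound incubation. Luminescence end-point read 10 min after Bright-Glo addition at room temperature.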
# D1 antagonist – Antagonist of Human D 1 Dopamine Receptor: qHTS; activity change, negative = inhibition, % at 10 µM; AID 504652, 2011; HEK293 TREx D1 cells, calcium flux, dopamine EC80; stronger effect = lower value; hit rate 3.2% among 360,000; in the data active means activity change below about -30%; further: on the % scale 0 is the no-effect control and ±100 the full control effect
#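 Tetracycline-induced HEK293 Trex D1 cells, force-coupled to calcium, dye-loaded; compounds added and read 180 s, then EC80 dopamine added and calcium flux tracked kinetically another 180 s.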
# D1 agonist – Allosteric Agonists of the Human D1 Dopamine Receptor: qHTS | D(1A) dopamine receptor (Homo sapiens), P21728 | HEK293 T-REx D1 cells, calcium flux, agonist mode | activation, % at 2 µM | hit rate 1% among 360,000 | AID 504660, 2011; further: 0% is about no effect
#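 Agonism was scored from calcium flux recorded over 180 s (1 read/s) after pintool compound addition, following a 10-cycle baseline. Cells were inducible force-coupled HEK293 TREx D1, plated overnight at 30 C and loaded with no-wash calcium dye.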
# TRHR agonist – qHTS for Small Molecule Agonists and Allosteric Enhancers of Human TRH Receptor: Primary Screen for Agonists | Thyrotropin-releasing hormone receptor (Homo sapiens), P34981 | TRHR cells, calcium flux fluo-8, FDSS agonist mode | activation, % at 2 µM | hit rate 0.18% among 360,000; further: 0% is about no effect
# Target sequence (P34981 whole entry, looked up): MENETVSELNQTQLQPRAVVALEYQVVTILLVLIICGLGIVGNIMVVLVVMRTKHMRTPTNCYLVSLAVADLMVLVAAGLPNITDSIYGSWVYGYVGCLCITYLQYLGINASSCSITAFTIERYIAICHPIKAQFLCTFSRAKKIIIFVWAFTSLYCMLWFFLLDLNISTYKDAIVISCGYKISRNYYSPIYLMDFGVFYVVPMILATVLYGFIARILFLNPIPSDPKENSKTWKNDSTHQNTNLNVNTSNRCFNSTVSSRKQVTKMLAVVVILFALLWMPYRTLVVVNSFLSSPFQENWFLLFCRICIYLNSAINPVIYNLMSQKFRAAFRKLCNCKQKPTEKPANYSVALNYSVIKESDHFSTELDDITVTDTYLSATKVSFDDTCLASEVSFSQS
#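 Steps: seed TRHR cells overnight; add fluo-8 no-wash Ca dye, RT 30 min–1.5 h; record 10 s baseline; pin-transfer compounds; monitor fluorescence 1 cycle/s for the agonist window. Calcium increases flag candidate agonists.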
# TRHR enhancer – qHTS for Small Molecule Agonists and Allosteric Enhancers of Human TRH Receptor: Primary Screen for Enhancers; Thyrotropin-releasing hormone receptor (Homo sapiens), P34981; TRHR cells, fluo-8 calcium fluorescence, EC20 TRH enhancement; enhancement, % at 2 µM; hit rate 0.66% among 360,000; in the data active means enhancement above about 30%; further: 0% is about no effect
#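 Enhancer read-out: after compound pinning and an initial kinetic agonist-mode read, an EC20 of TRH (10 nM final) was injected and fluo-8 calcium signal (Ex 480/Em 530) followed at 1 s/cycle for 100 cycles in TRHR-expressing cells.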
# * marks the source's active call; other numbers are inactive results; . = no result given; ! = repeats disagree. Unless noted, no stated cut-off is given here; in the data, active means activation above about 30%; inactive means the rest.
SMILES,D1 potentiator,Glioma ERSR ind,D1 antagonist,D1 agonist,TRHR agonist,TRHR enhancer
O=C(CSc1nc2ccccc2c(=O)n1-c1ccc(F)c(Cl)c1)Nc1cccc(S(=O)(=O)N2CCOCC2)c1,-3.2,-4.2%,-11.2,4.8,1.7,-3.7
COc1cccc(CN2CCNC(=O)C2CC(=O)NCCn2ccc3ccccc32)c1OC (configuration not stated),-7.3,-3.1%,-85.2*,0.8,0.0,-1.0
O=C(Nc1ccccc1)c1cc(S(=O)(=O)NCc2ccncc2)ccc1Cl,-5.4,-5.9%,-32.0*,4.3,0.0,-1.8
CCN(CC)c1ccc(NC(=O)c2ccc(Br)o2)c(C)c1,-8.9,2.8%,-1.2,34.6*,-0.4,8.2
O=C(Nc1ccc(N2CCOCC2)cc1)c1cccc(S(=O)(=O)N2CCCC2)c1,1.4,-5.5%,-0.9,9.9,0.1,0.7
Cc1ccc(NC(=O)c2ccc(S(=O)(=O)N3CCCC3)cc2)nc1,-1.4,1.0%,4.6,2.4,0.1,4.6
O/N=C(/C[n+]1csc2ccccc21)c1ccccc1,.,0.7%,.,.,.,.
CCOc1ccc(S(=O)(=O)Nc2ccc(C(=O)NCC3(N4CCCCC4)CCCCC3)cc2)cc1,2.0,9.2%,9.2,54.1*,-0.9,-1.2
O=C1/C(=C/c2cccc([N+](=O)[O-])c2)Oc2cc(O)ccc21,-1.1,6.8%,-29.8,20.1,9.9,-3.0
Cc1ccc2nc3sc(C(=O)N4CCCc5ccccc54)c(N)c3cc2c1,-1.1,0.4%,9.4,36.4*,9.0,-4.6
CSc1ccc(CN2CCC(CO)(CCOc3ccccc3)CC2)cc1,-7.8,3.2%,5.4,40.9*,1.9,-0.4
CCOc1ccc(C2=CC(c3cc(Br)ccc3F)n3ncnc3N2)cc1Cl (configuration not stated),-8.1,-0.9%,-85.5*,9.3,0.5,-5.8
COc1cc2c(NC3CCN(C)CC3)nc(N3CCCN(C)CC3)nc2cc1OCC1CCCCN1 (configuration not stated),.,-6.4%,.,.,.,.
CN1C(CSCC(F)(F)F)Nc2cc(Cl)c(S(N)(=O)=O)cc2S1(=O)=O (configuration not stated),.,-3.7%,.,.,.,.
COC(=O)[C@@H]1CCCN1Cc1ccc2c(c1)CN(Cc1cccn1-c1ccc(Cl)cn1)CCO2,.,-4.2%,.,.,.,.
O=C(NCC1CCOCC1)c1ccc2nc(Cc3cccc(Cl)c3)oc2c1,-22.8,7.3%,-53.2*,-0.9,1.5,-18.5
Fc1cccc(Cl)c1Cn1nnc(-c2ccc3c(c2)OCO3)n1,0.2,4.3%,13.9,18.0,0.9,-2.1
Cc1ccc(S(=O)(=O)NNC(=O)c2sccc2-n2cccc2)cc1,-2.7,-0.8%,-42.9*,11.5,-0.3,-1.0
O=C(c1ccccc1)c1coc2ccc(O)c(Cl)c12,4.6,14.4%,75.2,111.2*,-0.4,-0.9
O=C(NCc1ccccc1)NC1CC2CCC(C1)N2Cc1ccco1 (configuration not stated),-4.6,-1.9%,-5.5,5.6,1.2,-0.8
Cc1ccccc1CN1CCC(CNc2ncnc3onc(-c4ccc(F)cc4)c23)CC1,5.6,-4.9%,19.0,1.9,-1.7,36.1*
Cc1n[nH]c(=O)c2c1nnn2Cc1ccccc1Cl,-6.7,-0.8%,-51.5*,0.3,-0.2,-25.5
O=C(NCc1ccc2c(c1)OCO2)c1cccc(S(=O)(=O)N2CCCC2)c1,-1.9,-1.2%,7.9,0.5,0.1,-0.9
N#CC(C#N)=C1C=CC=CN1/C(=C\c1ccccc1Cl)C(=O)c1ccccc1,-12.6,-14.2%,-50.5*,2.7,1.7,-10.7
O=C(COc1ncnc2ccccc12)Nc1ccc(Cl)c(S(=O)(=O)N2CCOCC2)c1,-1.2,1.1%,-38.0*,4.1,-0.7,-1.7
SMILES,D1 potentiator,Glioma ERSR ind,D1 antagonist,D1 agonist,TRHR agonist,TRHR enhancer
O=C(CN1CCN(c2ccc([N+](=O)[O-])cc2)CC1)Nc1ccccn1,-8.5,0.7%,-14.5,15.5,-0.1,-0.5
O=C1c2ccccc2OC2(C=Cc3ccccc3O2)N1Cc1ccccc1 (configuration not stated),-2.6,3.8%,-2.1,3.8,0.5,-0.9
Cc1ccsc1CCNC(=O)C1CCC(=O)N(CCc2cccc(F)c2)C1 (configuration not stated),-3.0,-2.6%,-37.2*,3.4,-0.4,2.4
Cc1ccc(S(=O)(=O)N(C)CC(=O)N2CCCc3ccccc32)cc1,-4.3,-2.0%,5.8,-0.3,-0.2,-2.4
NC(=O)c1ccccc1NS(=O)(=O)c1ccc2c(c1)OCCO2,-2.6,-1.3%,-35.7*,0.0,-0.1,-5.4
CCc1c(C#N)sc(C(N)=O)c1CC,0.8,-12.1%,-58.4*,-0.4,0.4,4.2
CC1CC(C)(C)NC(=S)N1CCCC(=O)N1CCN(c2ccc(F)cc2)CC1 (configuration not stated),-1.9,-3.2%,2.6,0.0,-0.2,2.4
COc1cc(NC(=O)c2ccc(-c3nc(CSc4ccccc4)c(C)o3)cc2)cc(OC)c1,-1.6,0.5%,13.6,11.0,-1.0,6.4
CN(C)S(=O)(=O)Oc1ccc(C(=O)Nc2ccc([N+](=O)[O-])cc2)cc1,-5.3,-4.7%,-13.7,10.7,1.2,1.7
Cc1c(C)c2ccc(Oc3ccc([N+](=O)[O-])cc3C(F)(F)F)c(C)c2oc1=O,-3.5,-2.3%,-33.3*,2.7,0.4,-0.8
O=C(NN1CCCCC1)c1cccc(COc2ccc(Cl)cc2)c1,-2.7,-0.1%,-30.7*,4.7,0.6,1.5
Cc1ccc(C)c(N2CCN(S(=O)(=O)c3ccc4c(c3)CCN4C(=O)CCC(=O)O)CC2)c1,.,0.9%,-34.2*,0.5,0.5,8.4
O=C(Cc1ccccc1)Nc1ccc(NC(=O)c2cccs2)cc1Cl,-2.1,-2.1%,-30.8*,7.5,-0.1,5.1
Cc1ccc(Cl)cc1N1CCN(C(=O)CNC(=O)c2ccc(Br)o2)CC1,-2.6,1.9%,0.4,1.7,-0.6,-1.7
CSc1ncc(Cl)c(C(=O)Nc2nnc(SC)s2)n1,0.7,-0.8%,8.4,0.9,0.1,0.5
O=c1c(-c2ccc(Cl)cc2)nc2cnc(N3CCOCC3)nc2n1Cc1ccc(F)cc1,.,-4.5%,.,.,.,.
CCC1CCCCN1C(=O)CSc1nc(-c2ccc(OC)cc2)cc(C(F)(F)F)n1 (configuration not stated),-8.3,-1.4%,-31.1*,2.9,0.7,5.2
